{"source": "paper PMC4336329", "about": "(PLoS ONE, 2015)", "note": "About 14,000 (4.5%) of roughly 310,000 compounds showed an effect of 50% or more. Effects have a minus sign here. Many of the other results were omitted from the sample, so strong results are more common in it than they were.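 Note: peak tail current of the secondary pulse compared with the same well before compound.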"}
{"molecular_target": "human ether-à-go-go-related gene (hERG) potassium channel (human, UniProt Q12809)", "sequence (Q12809 whole entry, looked up)": "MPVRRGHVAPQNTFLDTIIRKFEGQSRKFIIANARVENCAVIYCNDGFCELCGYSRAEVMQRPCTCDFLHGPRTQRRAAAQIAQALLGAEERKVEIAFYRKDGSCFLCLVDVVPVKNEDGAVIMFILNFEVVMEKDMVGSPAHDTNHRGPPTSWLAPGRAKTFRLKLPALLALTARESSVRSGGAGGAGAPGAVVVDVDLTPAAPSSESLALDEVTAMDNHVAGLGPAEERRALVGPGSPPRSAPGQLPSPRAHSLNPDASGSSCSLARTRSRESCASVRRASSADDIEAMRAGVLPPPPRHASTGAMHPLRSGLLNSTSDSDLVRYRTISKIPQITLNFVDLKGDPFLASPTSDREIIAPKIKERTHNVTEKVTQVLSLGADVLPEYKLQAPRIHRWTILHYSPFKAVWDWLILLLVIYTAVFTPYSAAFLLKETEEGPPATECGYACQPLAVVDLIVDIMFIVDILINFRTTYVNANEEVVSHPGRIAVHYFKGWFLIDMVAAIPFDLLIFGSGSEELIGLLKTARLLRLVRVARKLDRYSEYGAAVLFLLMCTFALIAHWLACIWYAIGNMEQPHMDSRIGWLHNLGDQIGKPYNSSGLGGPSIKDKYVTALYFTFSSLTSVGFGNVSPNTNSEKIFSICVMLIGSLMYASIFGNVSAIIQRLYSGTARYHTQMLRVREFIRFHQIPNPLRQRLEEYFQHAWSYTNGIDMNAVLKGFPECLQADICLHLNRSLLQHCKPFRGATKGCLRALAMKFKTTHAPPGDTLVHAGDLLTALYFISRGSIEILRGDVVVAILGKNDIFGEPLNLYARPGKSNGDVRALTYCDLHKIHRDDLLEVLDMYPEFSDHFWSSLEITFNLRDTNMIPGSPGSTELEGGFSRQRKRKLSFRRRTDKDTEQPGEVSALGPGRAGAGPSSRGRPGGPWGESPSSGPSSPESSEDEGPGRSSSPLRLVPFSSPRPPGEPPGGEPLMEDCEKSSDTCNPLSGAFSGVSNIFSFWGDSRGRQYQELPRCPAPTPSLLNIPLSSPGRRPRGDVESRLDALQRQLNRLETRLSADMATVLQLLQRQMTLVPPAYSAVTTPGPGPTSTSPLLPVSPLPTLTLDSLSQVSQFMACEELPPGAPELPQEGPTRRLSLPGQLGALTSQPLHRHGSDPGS", "assay": "primary screen, population patch clamp on CHO cells stably expressing hERG; higher = less effect of the substance", "units": {"hERG current change (%, negative = inhibition) at 10uM": "%"}}
{"smiles": "Cc1cccc(C)c1OCC(=O)N/N=C/c1cc2c(cc1[N+](=O)[O-])OCO2", "hERG current change (%, negative = inhibition) at 10uM": -4.6}
{"smiles": "O=C(Nc1ccc(N2CCOCC2)c(Cl)c1)c1ccccc1F", "hERG current change (%, negative = inhibition) at 10uM": 3.56}
{"smiles": "O=C(COc1ccccc1-c1ccccc1)NN=C1CCCC1", "hERG current change (%, negative = inhibition) at 10uM": -6.03}
{"smiles": "O=C(COc1cc2oc(=O)c3c(c2cc1Cl)CCC3)NCC1CCC(C(=O)O)CC1", "note": "(stereo not drawn)", "hERG current change (%, negative = inhibition) at 10uM": 5.36}
{"smiles": "COc1ccccc1NC(=O)N1CCC(C(=O)c2ccc(Cl)cc2)CC1", "hERG current change (%, negative = inhibition) at 10uM": -72.7}
{"smiles": "O=C(c1ccco1)N1CCN(C(c2coc3ccc(Cl)cc3c2=O)c2nnnn2C2CCCC2)CC1", "note": "(stereo not drawn)", "hERG current change (%, negative = inhibition) at 10uM": -55.6}
{"smiles": "CCN1C(=O)[C@H]2[C@@H](c3ccc(C)cc3)N3C(=O)N(c4cccc(F)c4)C(=O)[C@@]3(C)[C@H]2C1=O", "hERG current change (%, negative = inhibition) at 10uM": 3.13}
{"smiles": "O=S(=O)(c1ccc(F)cc1)N1CCN(C(=S)NCc2ccccc2)CC1", "hERG current change (%, negative = inhibition) at 10uM": 13.8}
{"smiles": "Br.c1ccc(-c2ccccc2OCc2nnc3n2CCC3)cc1", "hERG current change (%, negative = inhibition) at 10uM": 16.3}
{"smiles": "Cc1ccc(NC(=O)CN2CCC(C(=O)c3ccc4c(c3)OCCO4)CC2)cc1", "hERG current change (%, negative = inhibition) at 10uM": -44.7}
{"smiles": "COc1ccc(CC(=O)c2ccc(O)cc2O)cc1", "hERG current change (%, negative = inhibition) at 10uM": -3.19}
{"smiles": "CCCCN(C)C1CCN(C(=S)Nc2cccc(SC)c2)CC1", "hERG current change (%, negative = inhibition) at 10uM": -59.8}
{"smiles": "CCOc1ccc(CN2CCSCC2)cc1", "hERG current change (%, negative = inhibition) at 10uM": 2.36}
{"smiles": "Cc1nnc(CN(C)Cc2cn[nH]c2-c2ccc(-c3ccccc3)cc2)o1", "hERG current change (%, negative = inhibition) at 10uM": -15.1}
{"smiles": "COc1ccc(-c2cnc3n2CCCCC3)cc1", "hERG current change (%, negative = inhibition) at 10uM": -33.1}
{"smiles": "O=C(NCc1cccs1)C1CCC(CNS(=O)(=O)c2ccccc2)CC1", "note": "(stereo not drawn)", "hERG current change (%, negative = inhibition) at 10uM": -2.7}
{"smiles": "c1ccc(CN2CCN(CCCNc3ccc4nnc(-c5ccccc5)n4n3)CC2)cc1", "hERG current change (%, negative = inhibition) at 10uM": -59.7}
{"smiles": "Cc1cccc(C)c1NC(=O)CCc1nnc2ccc(N3CCCC3)nn12", "hERG current change (%, negative = inhibition) at 10uM": 10.3}
{"smiles": "CCCCNC(=O)N1CCCC(N(C)CCc2ccc(OC)c(OC)c2)C1", "note": "(stereo not drawn)", "hERG current change (%, negative = inhibition) at 10uM": -67.8}
{"smiles": "CN(Cc1ccccc1)C(=O)C1CCN(S(=O)(=O)c2cc([N+](=O)[O-])ccc2Cl)CC1", "hERG current change (%, negative = inhibition) at 10uM": -54.6}
{"smiles": "O=C(CSc1nnc(COc2ccccc2Cl)o1)NC(=O)NCc1ccco1", "hERG current change (%, negative = inhibition) at 10uM": -8.18}
{"smiles": "CC(C)CSc1nnc2c3ccccc3n(C)c2n1", "hERG current change (%, negative = inhibition) at 10uM": -11.9}
{"smiles": "Cn1cnc2c(oc3ccccc32)c1=O", "hERG current change (%, negative = inhibition) at 10uM": 9.26}
{"smiles": "COC(=O)CNC(=O)c1ccc(C)s1", "hERG current change (%, negative = inhibition) at 10uM": -0.614}
{"smiles": "CN(CCc1ccccn1)C(=O)c1ccc(OC2CCN(Cc3ccccn3)CC2)cc1", "hERG current change (%, negative = inhibition) at 10uM": 4.04}
{"smiles": "CCOC(=O)c1cc2c(=O)n3ccccc3nc2n(Cc2ccco2)c1=NC(=O)c1ccc(OC)cc1OC", "hERG current change (%, negative = inhibition) at 10uM": -54.2}
{"smiles": "COc1ccccc1CNC(=O)C(NC(=O)Nc1ccccc1)C(C)C", "note": "(stereo not drawn)", "hERG current change (%, negative = inhibition) at 10uM": 13}
{"smiles": "CCCCCOc1ccc(CSC2=NCCN2)cc1[N+](=O)[O-]", "hERG current change (%, negative = inhibition) at 10uM": -80.2}
{"smiles": "COc1ccc(Cc2nnc(Nc3ccccc3)s2)cc1Br", "hERG current change (%, negative = inhibition) at 10uM": 13.9}
{"smiles": "Cc1ccc(-c2nnc(SCc3ccc(C#N)cc3)n2Cc2ccco2)cc1", "hERG current change (%, negative = inhibition) at 10uM": -20.6}
{"smiles": "Cc1ccc(Cn2c(SCCN3CCCCC3)nc3c2c(=O)[nH]c(=O)n3C)cc1", "hERG current change (%, negative = inhibition) at 10uM": -74.1}
{"smiles": "CCc1cc2c(=O)n(Cc3ccco3)c(SCC(=O)NC3CCS(=O)(=O)C3)nc2s1", "note": "(stereo not drawn)", "hERG current change (%, negative = inhibition) at 10uM": -72.2}
{"smiles": "CN(C)S(=O)(=O)N1CCc2ccccc2C1", "hERG current change (%, negative = inhibition) at 10uM": 2.94}
{"smiles": "CCOC(=O)N1CCC(n2c(SCC(=O)NCCC3=CCCCC3)nc3ccccc3c2=O)CC1", "hERG current change (%, negative = inhibition) at 10uM": -59.3}
{"smiles": "CN(C(=O)c1ccc(OC2CCN(CCc3ccccc3)CC2)cc1)C1CCOC1", "note": "(stereo not drawn)", "hERG current change (%, negative = inhibition) at 10uM": -25.3}
{"smiles": "CCCn1c(-c2ccc[nH]c2=O)nc2ccccc21", "hERG current change (%, negative = inhibition) at 10uM": 15.6}
{"smiles": "COc1ccc(NC(=O)CN(c2ccccc2F)S(=O)(=O)c2ccc(C)cc2)cc1", "hERG current change (%, negative = inhibition) at 10uM": 10.6}
{"smiles": "O=C(c1ccccc1)c1c[nH]c2ccccc12", "hERG current change (%, negative = inhibition) at 10uM": 14.6}
{"smiles": "COc1ccc(NC(=S)N(Cc2cccnc2)Cc2ccco2)cc1", "hERG current change (%, negative = inhibition) at 10uM": -24.5}
{"smiles": "O=C(/C=C/c1ccc(Cl)cc1)NC(=S)NN1CCCCC1c1cccnc1", "note": "(stereo not drawn)", "hERG current change (%, negative = inhibition) at 10uM": -67}
{"smiles": "CC(CCc1ccccc1)N1CCN(Cc2ccccc2)CC1", "note": "(stereo not drawn)", "hERG current change (%, negative = inhibition) at 10uM": -75.2}
{"smiles": "Cc1ccc(CSc2nnc(-c3cccnc3)n2N)cc1", "hERG current change (%, negative = inhibition) at 10uM": 18}
{"smiles": "CCCOc1ccc(N2C(=O)CC(NCc3ccc(S(N)(=O)=O)cc3)C2=O)cc1", "note": "(stereo not drawn)", "hERG current change (%, negative = inhibition) at 10uM": 4.38}
{"smiles": "CC(C)CC(=O)Nc1ccccc1-c1nnn(CC(=O)N2CCOCC2)n1", "hERG current change (%, negative = inhibition) at 10uM": -2.78}
{"smiles": "CC(=O)c1cccc(NS(=O)(=O)c2cc3c(cc2C)N(C(C)=O)CCO3)c1", "hERG current change (%, negative = inhibition) at 10uM": 14.3}
{"smiles": "CC(NC(=O)c1cccc(S(=O)(=O)N2CCCCCC2)c1)c1ccccc1", "note": "(stereo not drawn)", "hERG current change (%, negative = inhibition) at 10uM": -58.2}
{"smiles": "Cc1ccc(NS(=O)(=O)c2ccc(C)c(C(=O)N3CCN(C)CC3)c2)cc1.Cl", "hERG current change (%, negative = inhibition) at 10uM": -14.8}
{"smiles": "COc1ccc(-n2nc(C(=O)N3CCN(Cc4ccc5c(c4)OCO5)CC3)c3ccccc3c2=O)cc1", "hERG current change (%, negative = inhibition) at 10uM": -4.87}
{"smiles": "CC1=C(C(N)=O)C(c2ccccc2)n2nc(-c3ccncc3)nc2N1", "note": "(stereo not drawn)", "hERG current change (%, negative = inhibition) at 10uM": 11.2}
{"smiles": "CCN(C(=O)COC(=O)CSc1ccc(C(N)=O)cc1[N+](=O)[O-])C1CCCCC1", "hERG current change (%, negative = inhibition) at 10uM": 5.86}
{"smiles": "Cc1cc(/C=C(/C#N)C(=O)Nc2ccccc2)c(C)n1-c1cccnc1", "hERG current change (%, negative = inhibition) at 10uM": -28.5}
{"smiles": "CCOC(=O)c1[nH]c2ccc(F)cc2c1NC(=O)CN1CCc2cc(OC)c(OC)cc2C1", "hERG current change (%, negative = inhibition) at 10uM": -0.0862}
{"smiles": "CCOc1ccc(-c2cc(C(=O)N/N=C(\\C)c3cccnc3)c3ccccc3n2)cc1", "hERG current change (%, negative = inhibition) at 10uM": 10.6}
{"smiles": "Cc1ccc2[nH]c(=O)c(CN(Cc3ccccc3)Cc3nnnn3C3CCCC3)cc2c1", "hERG current change (%, negative = inhibition) at 10uM": -6.83}
{"smiles": "COC(=O)C1=C(C)N(Cc2ccccc2)C(=O)N[C@H]1c1ccccc1", "hERG current change (%, negative = inhibition) at 10uM": -13.5}
{"smiles": "Cc1cc(NS(=O)(=O)c2ccc(NC(=O)N[C@H](C(=O)O)C(C)C)cc2)no1", "hERG current change (%, negative = inhibition) at 10uM": 29.3}
{"smiles": "CCOC(=O)N1CCN(C(=O)CN(C)S(=O)(=O)c2ccc(Cl)cc2)CC1", "hERG current change (%, negative = inhibition) at 10uM": 8.13}
